We go through ten molecules from article PMC5540273 (PLoS ONE, 2017).

The subject of assay [1] is AAK1. Particulars: n = 1.
Assay [2] relates to ABL1-nonphosphorylated. To be noted: concentration: 1 μM,replicates: in singlicate; n = 1.
For assay [3], the system named is ABL1-phosphorylated. To be noted: concentration: 1 μM,replicates: in singlicate; n = 1.
Assay [4] concerns ABL2. To be noted: concentration: 1 μM,replicates: in singlicate; n = 1.
The test system of assay [5] is ACVR1B. To be noted: concentration: 1 μM,replicates: in singlicate; n = 1.
In assay [6] the test system is ACVR1. Particulars: concentration: 1 μM,replicates: in singlicate; n = 1.
For assay [7], the system named is ACVR2A. To be noted: concentration: 1 μM,replicates: in singlicate; n = 1.
In assay [8] the test system is ACVR2B. Particulars: concentration: 1 μM,replicates: in singlicate; n = 1.
The test system of assay [9] is ACVRL1. To be noted: concentration: 1 μM,replicates: in singlicate; n = 1.
The subject of assay [10] is T1, ADCK3.
T1 construct: gene CABC1
Particulars: concentration: 1 μM,replicates: in singlicate; n = 1.

Assay [11] deals with ADCK4. Particulars: concentration: 1 μM,replicates: in singlicate; n = 1.
Assay [12] concerns AKT1. Particulars: concentration: 1 μM,replicates: in singlicate; n = 1.
Assay [13] deals with AKT2. Particulars: concentration: 1 μM,replicates: in singlicate; n = 1.
Assay [14] concerns AKT3. Particulars: concentration: 1 μM,replicates: in singlicate; n = 1.
For assay [15], the system named is ALK. Particulars: concentration: 1 μM,replicates: in singlicate; n = 1.
Assay [16] has as its system T2, AMPK-alpha1.
T2 construct: gene PRKAA1
Particulars: concentration: 1 μM,replicates: in singlicate; n = 1.

Assay [17] has as its system T3, AMPK-alpha2.
T3 construct: gene PRKAA2
Particulars: concentration: 1 μM,replicates: in singlicate; n = 1.

Assay [18] deals with ANKK1. To be noted: concentration: 1 μM,replicates: in singlicate; n = 1.
Assay [19] concerns T4, ARK5.
T4 construct: gene NUAK1
To be noted: concentration: 1 μM,replicates: in singlicate; n = 1.

Assay [20] has as its system T5, ASK1.
T5 construct: gene MAP3K5
Particulars: concentration: 1 μM,replicates: in singlicate; n = 1.

The mark [21] stands for this setting: concentration: 1 μM,replicates: in singlicate.

The structures appear in SMILES notation. Like-named read-outs stand apart in the source and are kept apart here.
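Also: KINOMEscan kinase panel screen.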

Turning to `O=C(NOCC1CC1)c1cc(Br)c(F)c(F)c1Nc1ccc(I)cc1Cl`, the “%Inh” value in [1] (setting [21]) is 0%; in assay [2] it was 52%; in assay [3], 0%; in assay [4], 0%; in [5], 0%; in assay [6], 0%. The “%Inh” value in assay [7] worked out at 2%; in assay [8], 0%; in assay [9] it was 0%; in assay [10], 7%; in assay [11] it was 0%; in assay [12], 0%. The “%Inh” value in assay [13] worked out at 0%; in [14] it was 0%; in assay [15], 0%; in [16], 4%; in assay [17], 0%; in assay [18], 0%. Moreover, the entries for the “%Inh” value in assay [19] and in assay [20] were 12% and 0%, respectively.

As for `Cn1ccc2ncnc(Oc3ccc(NC(=O)Nc4cncc(C(F)(F)F)c4)c(Cl)c3)c21`, the “%Inh” value in [1] (setting [21]) amounted to 0%; in assay [2], 92.7%; in assay [3], 35%; in assay [4] it was 27%; in assay [5], 0%; in assay [6] it was 0%. For the same molecule, the “%Inh” value in [7] was found to be 0%; in assay [8] it was 0%; in assay [9], 0%; in assay [10], 2%; in assay [11], 0%; in assay [12], 6%. Further, the “%Inh” value is 13% in [13]; 0% in assay [14]; 0% in assay [15]; 0% in assay [16]; 0% in assay [17]; 0% in assay [18]. Besides, the “%Inh” value in assay [19] and in assay [20] was 0% each time.

Consider `Cc1cccc(-c2nc(Nc3ccncc3)c3sccc3n2)n1` [GW869641], for which the “%Inh” value is listed as 25% in assay [1] (setting [21]); 0% in [2]; 16% in [3]; 0% in [4]; 96.5% in [5]; 0% in assay [6]. Further, the “%Inh” value in assay [7] is 42%; in [8], 41%; in assay [9] it was 14%; in assay [10], 0%; in [11], 8%; in assay [12], 5%. For the same molecule, the “%Inh” value stood at 0% in [13]; 3% in assay [14]; 33% in assay [15]; 20% in assay [16]; 27% in [17]; 12% in [18]. Moreover, the “%Inh” value in assay [19] is listed as 0%; in assay [20], 25%.

On to `O=C1NCCc2[nH]c(-c3ccncc3)cc21`, for which the “%Inh” value in [1] (setting [21]) worked out at 77%; in assay [2], 31%; in assay [3], 0%; in assay [4], 0%; in [5], 40%; in assay [6], 14%. Besides, the “%Inh” value in [7] is 40%; in [8], 70%; in [9], 19%; in [10] it was 33%; in assay [11], 0%; in [12], 0%. For the same molecule, the “%Inh” value amounted to 0% in [13]; 0% in [14]; 0% in assay [15]; 6% in assay [16]; 0% in [17]; 10% in [18]. Moreover, the figures for the “%Inh” value in [19] and in assay [20] were 0% and 40%, respectively.

As for `CC(=O)Nc1nc2cnc(Nc3cc(NC(=O)c4cccc(CC(C)(C)C#N)c4)ccc3C)nc2s1`, the “%Inh” value was 23% in [1] (setting [21]); 99.7% in [2]; 50% in assay [3]; 61% in [4]; 0% in [5]; 0% in [6]. In addition, the “%Inh” value in assay [7] is listed as 11%; in [8] it was 0%; in assay [9] it was 0%; in assay [10], 3%; in assay [11] it was 0%; in assay [12], 12%. Moreover, the “%Inh” value in [13] is on record as 5%; in assay [14], 0%; in [15] it was 42%; in assay [16] it was 3%; in assay [17], 7%; in assay [18], 0%. In addition, the “%Inh” value in assay [19] and in [20] was 7% each time.

Turning to `Cc1ccc(C(=O)Nc2ccc(Oc3ccc4nc(NC(=O)C5CC5)cn4c3)c(F)c2)c(=O)n1-c1ccccc1`, the “%Inh” value came out at 0% in assay [1] (setting [21]); 100% in assay [2]; 98.3% in assay [3]; 83% in [4]; 0% in assay [5]; 0% in [6]. Besides, the “%Inh” value in assay [7] worked out at 0%; in [8], 16%; in assay [9] it was 0%; in [10] it was 13%; in assay [11], 27%; in assay [12], 0%. For the same molecule, the “%Inh” value in assay [13] was found to be 0%; in assay [14] it was 7%; in assay [15] it was 8%; in [16], 5%; in assay [17] it was 0%; in [18] it was 0%. Also, the “%Inh” value in assay [19] and in assay [20] was 0% each time.

As to `Cl.Cl.NC[C@H](CC1CCCCC1)NC(=O)c1ccc(-c2ccnc3[nH]ccc23)s1` [GSK1581428], the “%Inh” value in [1] (1 µM) was determined as 75%; in [2], 0%; in assay [3] it was 0%; in assay [4] it was 8%; in assay [5], 0%; in assay [6], 5%. The “%Inh” value in assay [7] is recorded as 61%; in assay [8] it was 0%; in [9], 0%; in assay [10], 13%; in assay [11] it was 2%; in assay [12] it was 94.1%. Moreover, the “%Inh” value in assay [13] was found to be 93.4%; in assay [14], 98.1%; in assay [15] it was 37%; in [16], 77%; in assay [17] it was 72%; in assay [18], 0%. Also, the “%Inh” value in assay [19] is 89%; in [20], 0%.

In the case of `Cn1ccc2ncnc(Oc3ccc(NC(=O)Nc4cccc(C(F)(F)F)c4)c(Cl)c3)c21`, the “%Inh” value in assay [1] (setting [21]) is on record as 0%; in assay [2], 88%; in assay [3] it was 19%; in assay [4], 21%; in assay [5] it was 1%; in assay [6], 0%. The “%Inh” value in assay [7] was determined as 0%; in assay [8], 47%; in [9], 0%; in [10], 5%; in assay [11], 6%; in [12], 0%. The “%Inh” value amounted to 0% in assay [13]; 0% in assay [14]; 0% in [15]; 15% in assay [16]; 0% in [17]; 0% in assay [18]. Also, the “%Inh” value in assay [19] is recorded as 3%; in assay [20], 5%.

Consider `Cc1ccc2c(-c3ccnc(Nc4ccc(C(F)(F)F)cc4)n3)cnn2n1` [GW819776], for which the “%Inh” value in assay [1] (setting [21]) is on record as 12%; in [2], 36%; in assay [3], 28%; in assay [4], 1%; in [5], 11%; in [6] it was 0%. The “%Inh” value in assay [7] is 0%; in assay [8] it was 0%; in assay [9], 0%; in [10], 5%; in [11], 35%; in [12], 0%. Moreover, the “%Inh” value is reported as 0% in assay [13]; 0% in assay [14]; 0% in [15]; 11% in [16]; 8% in assay [17]; 0% in assay [18]. Besides, the “%Inh” value in [19] and in assay [20] was 0% each time.

Turning to `COC(=O)Nc1nc2cc(Oc3ccc(NC(=O)Nc4cc(C(F)(F)F)ccc4Cl)cc3)ccc2[nH]1.Cl` [GW697465], the “%Inh” value is reported as 0% in assay [1] (setting [21]); 97% in [2]; 32% in assay [3]; 89% in assay [4]; 0% in assay [5]; 0% in assay [6]. Moreover, the “%Inh” value in assay [7] was 0%; in [8], 0%; in assay [9] it was 0%; in assay [10], 82%; in assay [11], 48%; in [12] it was 0%. The “%Inh” value in assay [13] came to 0%; in assay [14], 0%; in assay [15] it was 30%; in assay [16] it was 0%; in assay [17], 0%; in [18] it was 0%. For the same molecule, the “%Inh” value is on record as 0% in assay [19] and 11% in assay [20].
